The values below come from PubChem BioAssay.

The source made the active and inactive calls.

For test [1], the system named is PRMT1 (protein arginine N-methyltransferase 1). Description: small molecules binding arginine methyltransferase PRMT1 – biochemical, small-molecule microarray, 635 nm fluorescence, primary screen (AID 1088).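 Also: binding of Prmt1 protein to compounds spotted on small-molecule microarray slides.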 The settings on record: higher = more signal.
Test [2] can be described thus: growth effects on S. cerevisiae YJM789 – YJM789 clinical isolate, OD600, 24 h, basal, primary screen (AID 1089).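 Also: growth of clinical yeast isolate S. cerevisiae YJM 789 seeded 1000 cells per well; test concentration not given here.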 The settings on record: higher = more signal, called active from +8 up or from −8 down.
Test [3] in a line: S. pombe growth modifiers, basal conditions – strain 972, OD600, 24 h, no modulator, primary screen (AID 1090).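 Also: basal condition with compound alone and no growth modifier present; test concentration not given here.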 The settings on record: S. pombe 972 growth, higher = more signal, called active from +8 up or from −8 down.
A short description of test [4]: budding yeast growth modifiers under rapamycin – strain BY4716, OD600, 96 h, primary screen (AID 1091). Also: test concentration not given here. The note with it: S. cerevisiae BY4716 + rapamycin, higher = more signal, called active from +8 up or from −8 down.
Test [5] deals with Torsin-1A-interacting protein 2 (Homo sapiens) (UniProt Q8NFQ8). Description: small molecules binding lysate-expressed LULL1 – cell lysate, human LULL1 lysate, 635/667 nm fluorescence, primary screen (AID 1092).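 Also: probe is lysate of COS7 cells overexpressing human LULL1; score merges per-feature 667 nm fluorescence with signal-to-noise.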 The settings on record: small-molecule microarray, hLULL1 lysate binding, 635 nm fluorescence; higher = more signal.
Chain of Torsin-1A-interacting protein 2 (Homo sapiens) (Q8NFQ8 whole entry, looked up): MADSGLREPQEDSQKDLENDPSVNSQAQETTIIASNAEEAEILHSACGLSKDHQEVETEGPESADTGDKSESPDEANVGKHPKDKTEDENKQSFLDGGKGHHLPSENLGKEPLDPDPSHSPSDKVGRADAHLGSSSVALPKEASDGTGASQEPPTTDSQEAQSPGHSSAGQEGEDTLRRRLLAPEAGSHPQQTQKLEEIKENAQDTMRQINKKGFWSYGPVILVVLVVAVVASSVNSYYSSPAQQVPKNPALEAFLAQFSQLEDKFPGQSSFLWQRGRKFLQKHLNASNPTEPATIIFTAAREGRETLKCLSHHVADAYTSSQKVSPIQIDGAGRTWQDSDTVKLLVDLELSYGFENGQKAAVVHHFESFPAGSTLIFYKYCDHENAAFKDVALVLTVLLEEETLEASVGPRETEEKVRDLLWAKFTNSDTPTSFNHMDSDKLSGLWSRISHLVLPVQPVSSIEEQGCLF
Test [6] in a line: optical density change of DRC41 E. coli – strain DRC41, OD650, 24 h, E. coli filamentation project, primary screen (AID 1093).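 Also: MC1000 strain lacking acrAB efflux and sulA so SOS filamentation is blocked; test concentration not given here.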 The note with it: E. coli DRC41 growth, higher = more signal, called active from +8 up or from −8 down.
The nature of test [7]: probe aLefty2 binding to arrayed compounds – biochemical, biotinylated probe, 635/667 nm fluorescence, primary screen (AID 1094).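 Also: score merges spot fluorescence near 667 nm with spot signal-to-noise ratio.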 The settings on record: small-molecule microarray, higher = more signal.
The test system of test [8] is Noggin (protein binding on small-molecule microarray). Description: small molecules binding Noggin protein – biochemical, 635/667 nm fluorescence, primary screen (AID 1095).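 Also: score merges 667 nm feature fluorescence with signal to noise over triplicate slides.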 The settings on record: 635 nm fluorescence, higher = more signal.
For test [9], the target named is Neurogenic locus notch homolog protein 3 (Homo sapiens) (UniProt Q9UM47). Description: small molecules binding NOTCH3 protein – biochemical, 635/667 nm fluorescence, primary screen (AID 1096). The settings on record: small-molecule microarray, 635 nm fluorescence, higher = more signal.
Chain of Neurogenic locus notch homolog protein 3 (Homo sapiens) (Q9UM47 whole entry, looked up): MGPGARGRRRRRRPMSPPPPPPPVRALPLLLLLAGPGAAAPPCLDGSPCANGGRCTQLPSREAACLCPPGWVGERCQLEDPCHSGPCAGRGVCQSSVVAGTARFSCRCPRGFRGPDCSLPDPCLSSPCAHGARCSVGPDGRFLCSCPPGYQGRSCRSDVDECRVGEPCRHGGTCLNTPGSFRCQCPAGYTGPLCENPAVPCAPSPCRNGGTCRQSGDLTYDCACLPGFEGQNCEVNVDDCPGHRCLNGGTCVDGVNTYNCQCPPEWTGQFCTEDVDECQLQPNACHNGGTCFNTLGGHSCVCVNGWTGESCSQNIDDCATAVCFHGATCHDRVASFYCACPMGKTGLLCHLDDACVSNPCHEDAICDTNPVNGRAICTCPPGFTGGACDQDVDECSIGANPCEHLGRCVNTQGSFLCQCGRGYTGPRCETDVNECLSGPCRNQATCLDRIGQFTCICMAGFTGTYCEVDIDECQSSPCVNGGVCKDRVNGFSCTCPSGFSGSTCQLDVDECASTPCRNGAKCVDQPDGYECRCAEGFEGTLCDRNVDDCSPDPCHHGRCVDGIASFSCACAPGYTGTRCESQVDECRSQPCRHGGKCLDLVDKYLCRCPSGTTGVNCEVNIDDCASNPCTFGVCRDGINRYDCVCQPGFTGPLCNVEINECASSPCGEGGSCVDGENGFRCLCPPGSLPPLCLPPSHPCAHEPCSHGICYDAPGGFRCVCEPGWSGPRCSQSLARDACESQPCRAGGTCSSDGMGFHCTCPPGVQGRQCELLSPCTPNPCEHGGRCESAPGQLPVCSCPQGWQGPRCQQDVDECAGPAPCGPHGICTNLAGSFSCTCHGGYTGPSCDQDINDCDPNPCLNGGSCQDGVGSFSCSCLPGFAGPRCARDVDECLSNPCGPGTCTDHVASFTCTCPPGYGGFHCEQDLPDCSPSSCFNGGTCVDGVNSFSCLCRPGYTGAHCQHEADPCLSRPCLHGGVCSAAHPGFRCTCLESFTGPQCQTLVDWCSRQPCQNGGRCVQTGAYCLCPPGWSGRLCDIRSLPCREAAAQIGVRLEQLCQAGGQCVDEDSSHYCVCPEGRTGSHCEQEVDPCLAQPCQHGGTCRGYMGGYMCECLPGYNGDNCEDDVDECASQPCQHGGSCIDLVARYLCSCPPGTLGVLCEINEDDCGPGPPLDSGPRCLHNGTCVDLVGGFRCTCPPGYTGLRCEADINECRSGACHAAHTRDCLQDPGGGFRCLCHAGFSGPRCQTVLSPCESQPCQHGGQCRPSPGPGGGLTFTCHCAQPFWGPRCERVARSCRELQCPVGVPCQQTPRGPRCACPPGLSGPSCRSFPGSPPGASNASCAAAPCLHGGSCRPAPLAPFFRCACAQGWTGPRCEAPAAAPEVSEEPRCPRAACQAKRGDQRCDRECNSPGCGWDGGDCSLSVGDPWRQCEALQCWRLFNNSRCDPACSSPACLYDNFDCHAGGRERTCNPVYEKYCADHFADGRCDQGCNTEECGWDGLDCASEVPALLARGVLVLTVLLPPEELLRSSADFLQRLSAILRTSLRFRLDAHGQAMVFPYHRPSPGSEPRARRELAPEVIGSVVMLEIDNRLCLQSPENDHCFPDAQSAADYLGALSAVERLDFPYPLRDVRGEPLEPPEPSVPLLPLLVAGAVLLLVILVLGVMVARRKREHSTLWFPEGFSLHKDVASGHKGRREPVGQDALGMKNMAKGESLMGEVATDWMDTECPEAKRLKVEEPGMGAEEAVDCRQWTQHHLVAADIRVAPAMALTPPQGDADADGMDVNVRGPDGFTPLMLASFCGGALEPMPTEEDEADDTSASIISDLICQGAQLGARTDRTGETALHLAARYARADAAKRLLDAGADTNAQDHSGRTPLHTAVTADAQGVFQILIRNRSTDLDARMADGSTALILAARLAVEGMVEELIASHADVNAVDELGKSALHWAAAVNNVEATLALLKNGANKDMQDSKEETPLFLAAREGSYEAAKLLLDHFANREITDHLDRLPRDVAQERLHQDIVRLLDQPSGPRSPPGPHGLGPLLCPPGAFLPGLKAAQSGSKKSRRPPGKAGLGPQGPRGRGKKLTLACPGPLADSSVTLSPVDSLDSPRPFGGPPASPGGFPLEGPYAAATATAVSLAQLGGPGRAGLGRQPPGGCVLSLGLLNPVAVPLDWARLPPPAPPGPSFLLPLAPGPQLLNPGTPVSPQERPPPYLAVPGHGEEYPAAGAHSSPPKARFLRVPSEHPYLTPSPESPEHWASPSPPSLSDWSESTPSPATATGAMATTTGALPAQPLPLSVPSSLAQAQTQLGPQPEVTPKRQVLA
A short description of test [10]: probe aEGFR binding to arrayed compounds – biochemical, biotinylated probe, 635/667 nm fluorescence, primary screen (AID 1097).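 Also: probe is a biotinylated anti-EGFR antibody binding compounds printed on slides; score combines fluorescence near 667 nm and signal to noise of each spot.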 The note with it: small-molecule microarray, higher = more signal.
For test [11], the system named is Plasmodium falciparum Sir2 (PF13_0152, Sir2A). Description: Plasmodium falciparum Sir2A binding compounds – biochemical, small-molecule microarray, 635 nm fluorescence, primary screen (AID 1098).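 Also: score merges spot fluorescence intensity with its signal-to-noise ratio.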 The settings on record: fluorescence 635 nm, higher = more signal.
A short description of test [12]: probe aDKK1 binding to arrayed compounds – biochemical, biotinylated probe, 635/667 nm fluorescence, primary screen (AID 1099).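 Also: score merges 667nm spot fluorescence with signal to noise across triplicate slides; reference of the scale not given here.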 The note with it: small-molecule microarray, higher = more signal.
Test [13] is described as follows: probe aCHRDL2 binding to arrayed compounds – biochemical, biotinylated probe, 635/667 nm fluorescence, primary screen (AID 1100). The note with it: small-molecule microarray, higher = more signal.
Test [14] is described as follows: change in splice reporter luminescence, either direction, cell-based, HEK293, spliceosome inhibition project, primary screen (AID 1101).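 Also: HEK293 cells carrying a splicing-competent luciferase reporter gene; test concentration not given here.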 The note with it: HEK293 splicing luciferase reporter, 24 h, higher = more signal, called active from +8 up or from −8 down. In general terms: Reporter assays use an easily measured gene product as a stand-in for the process of interest.

For test [15], the target named is Fibroblast growth factor 10 (Homo sapiens) (UniProt O15520). Description: compounds binding fibroblast growth factor 10 – biochemical, small-molecule microarray, 635 nm fluorescence, primary screen (AID 1102). The settings on record: FGF10 binding, fluorescence 635 nm, higher = more signal.
Chain of Fibroblast growth factor 10 (Homo sapiens) (O15520 whole entry, looked up): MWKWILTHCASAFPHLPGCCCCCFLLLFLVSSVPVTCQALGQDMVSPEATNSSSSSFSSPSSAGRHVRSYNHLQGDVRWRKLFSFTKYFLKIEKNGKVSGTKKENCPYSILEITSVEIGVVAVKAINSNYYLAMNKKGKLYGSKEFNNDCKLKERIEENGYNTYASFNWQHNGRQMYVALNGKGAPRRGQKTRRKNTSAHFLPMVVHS
Test [16] concerns glycogen synthase kinase-3 (GSK3A per assay name; protocol says GSK3B). Description: compounds binding glycogen synthase kinase-3 – biochemical, small-molecule microarray, 635 nm fluorescence, GSK3A, primary screen (AID 1103). Also: the record names both GSK3A and GSK3B. The note with it: fluorescence 635 nm, higher = more signal.
For test [17], the target named is Epidermal growth factor receptor (Homo sapiens) (UniProt P00533). Description: compounds binding epidermal growth factor receptor – biochemical, small-molecule microarray, 635 nm fluorescence, primary screen (AID 1104).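 Also: score merges 667 nm emission intensity with spot signal to noise over triplicate slides.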 The note with it: EGFR binding, higher = more signal.
Chain of Epidermal growth factor receptor (Homo sapiens) (P00533 whole entry, looked up): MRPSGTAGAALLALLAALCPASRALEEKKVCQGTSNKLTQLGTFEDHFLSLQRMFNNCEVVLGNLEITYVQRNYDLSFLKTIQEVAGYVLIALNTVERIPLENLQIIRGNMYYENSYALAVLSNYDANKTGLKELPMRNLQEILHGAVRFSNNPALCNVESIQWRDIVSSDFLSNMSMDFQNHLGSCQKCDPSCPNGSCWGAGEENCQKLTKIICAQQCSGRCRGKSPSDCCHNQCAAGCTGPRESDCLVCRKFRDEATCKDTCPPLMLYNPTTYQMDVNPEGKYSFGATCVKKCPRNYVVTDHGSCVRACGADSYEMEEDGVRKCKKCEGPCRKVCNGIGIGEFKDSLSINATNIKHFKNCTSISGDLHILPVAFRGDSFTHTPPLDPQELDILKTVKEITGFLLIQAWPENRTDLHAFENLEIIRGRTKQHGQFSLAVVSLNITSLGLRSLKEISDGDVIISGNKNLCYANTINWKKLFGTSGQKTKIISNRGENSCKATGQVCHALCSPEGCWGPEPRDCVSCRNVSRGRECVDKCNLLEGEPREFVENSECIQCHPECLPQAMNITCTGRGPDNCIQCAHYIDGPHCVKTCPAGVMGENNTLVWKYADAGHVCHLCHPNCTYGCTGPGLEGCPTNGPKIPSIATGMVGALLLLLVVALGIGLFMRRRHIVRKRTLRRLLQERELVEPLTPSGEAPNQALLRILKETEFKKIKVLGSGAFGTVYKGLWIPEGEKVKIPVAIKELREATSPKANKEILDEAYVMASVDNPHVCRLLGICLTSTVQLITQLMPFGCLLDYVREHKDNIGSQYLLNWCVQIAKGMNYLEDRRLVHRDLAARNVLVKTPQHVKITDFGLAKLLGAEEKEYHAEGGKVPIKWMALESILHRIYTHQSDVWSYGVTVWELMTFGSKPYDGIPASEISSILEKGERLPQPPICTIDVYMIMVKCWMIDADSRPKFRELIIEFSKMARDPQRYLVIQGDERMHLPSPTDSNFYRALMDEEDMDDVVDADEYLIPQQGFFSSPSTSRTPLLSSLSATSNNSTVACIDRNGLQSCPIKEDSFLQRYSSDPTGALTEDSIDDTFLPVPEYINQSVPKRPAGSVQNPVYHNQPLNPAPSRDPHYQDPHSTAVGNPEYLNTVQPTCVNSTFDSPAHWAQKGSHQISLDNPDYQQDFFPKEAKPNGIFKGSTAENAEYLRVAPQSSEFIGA
The target in test [18] is Follistatin-related protein 3 (Homo sapiens) (UniProt O95633). Description: compounds binding follistatin-related protein 3 – biochemical, small-molecule microarray, 635 nm fluorescence, primary screen (AID 1105).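 Also: score merges emission near 667 nm and signal to noise per printed spot across three slides.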 The settings on record: FSTL3 binding, higher = more signal.
Chain of Follistatin-related protein 3 (Homo sapiens) (O95633 whole entry, looked up): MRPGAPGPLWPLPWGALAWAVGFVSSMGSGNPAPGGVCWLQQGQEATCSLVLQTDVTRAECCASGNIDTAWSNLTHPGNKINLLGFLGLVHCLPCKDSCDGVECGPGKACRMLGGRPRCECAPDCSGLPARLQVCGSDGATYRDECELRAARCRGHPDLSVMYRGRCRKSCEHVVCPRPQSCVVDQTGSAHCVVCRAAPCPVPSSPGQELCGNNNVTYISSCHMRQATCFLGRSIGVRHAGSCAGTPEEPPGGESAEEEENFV
Test [19] has as its target Dickkopf-related protein 1 (Homo sapiens) (UniProt O94907). Description: small molecules binding DKK1 protein – biochemical, small-molecule microarray, 635 nm fluorescence scan, primary screen (AID 1106).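 Also: score merges emission near 667 nm with signal to noise over three replicate slides.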 The settings on record: higher = more signal.
Test [20] concerns Inhibin beta A chain (activin A). Description: small molecules binding activin A – biochemical, small-molecule microarray, 635 nm fluorescence scan, primary screen (AID 1107).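 Also: mouse activin A protein probed at 4.33 µg/mL on printed slides; score merges bound-protein fluorescence near 667 nm with spot signal-to-noise.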 The settings on record: INHBA, higher = more signal.

Chain of Dickkopf-related protein 1 (Homo sapiens) (O94907 whole entry, looked up): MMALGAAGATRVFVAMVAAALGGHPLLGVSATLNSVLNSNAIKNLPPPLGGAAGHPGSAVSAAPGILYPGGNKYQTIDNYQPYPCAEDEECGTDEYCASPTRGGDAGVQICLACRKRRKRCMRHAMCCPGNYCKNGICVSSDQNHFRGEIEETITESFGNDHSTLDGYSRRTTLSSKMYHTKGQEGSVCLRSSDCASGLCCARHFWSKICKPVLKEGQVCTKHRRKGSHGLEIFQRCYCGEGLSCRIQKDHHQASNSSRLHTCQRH

`CO[C@H]1COC(=O)[C@@H](C)NC(=O)CC=C[C@@H](C)[C@H](OC)COC(=O)CC=C[C@@H]1C`: the composite z-score is 1.55 in [1]; -0.619 in test [5]; -0.28 in test [7]; 1.52 in test [8]; 0.134 in test [9]; -0.299 in [10]. The composite z-score in test [11] is -1.61; in test [12], -0.994; in test [13] it was -1.7; in test [15], 0.518; in test [16], 0.442; in [17], -0.805. Besides, the composite z-score in test [18] came out at 1.34; in test [19] it was 1.2; in test [20], 1.62. For the same compound, the z-score was -1.66 (inactive) in [2]; -2.03 (inactive) in test [3]; -1.67 (inactive) in test [4]; 1.25 (inactive) in test [6]; -1.59 (inactive) in test [14].
Consider `COC(=O)[C@@]1(Cc2ccccc2N=[N+]=[N-])N=C(c2ccc(OCCCO)cc2)O[C@H]1c1ccccc1CN=[N+]=[N-]`, for which the composite z-score is 1.41 in test [1]; 2.6 in test [5]; 0.0641 in test [7]; 0.836 in [8]; 0.041 in test [9]; -0.114 in test [10]. In addition, the composite z-score is 1.16 in test [11]; 0.733 in [12]; 0.771 in test [13]; 0.468 in test [15]; 0.393 in [16]; -0.34 in [17]. In addition, the composite z-score in [18] was -0.0014; in test [19], -0.304; in test [20], 1.13. Further, the z-score in test [2] was 0.653 (inactive); in test [3], -1.3 (inactive); in [4] it was 28.5 (active); in test [6] it was 0.255 (inactive); in test [14], 1.07 (inactive).
For the compound `COc1ccc(CCNC(=O)[C@@]2(c3ccc([N+](=O)[O-])cc3)CC(=O)N(C(C)C)[C@@H]2c2ccc(CO)cc2)cc1`, the composite z-score was -0.383 in test [1]; 2.99 in test [5]; 0.11 in test [7]; -1.2 in [8]; -0.791 in [9]; -0.318 in test [10]. Besides, the composite z-score is 1.25 in test [11]; 0.716 in [12]; 1.24 in [13]; -0.787 in test [15]; -0.767 in test [16]; -1.57 in test [17]. Further, the composite z-score was -1.67 in test [18], -1.43 in [19] and -0.445 in test [20]. Besides, the z-score in [2] was -1.15 (inactive); in test [3] it was -1.2 (inactive); in [4], -1.1 (inactive); in [6] it was 1.89 (inactive); in test [14] it was -0.58 (inactive).
Turning to `O=C1O[C@@H](c2ccccc2)[C@@H](c2ccccc2)N2[C@@H](c3ccc(O)cc3)[C@]3(C(=O)Nc4ccccc43)[C@@H](C(=O)N3CCN(c4ncccn4)CC3)[C@H]12`, the composite z-score in test [1] is 1.29; in test [5], 2.71; in test [7] it was -0.12; in test [8] it was -0.534; in [9], 0.079; in test [10] it was -0.179. For the same compound, the composite z-score in test [11] was 1.13; in [12], 0.413; in test [13], 0.535; in [15] it was -0.0898; in [16], 0.202; in [17], -0.366. In addition, the composite z-score in test [18] was 0.0146; in test [19], -0.21; in [20], -0.437. Also, the z-score is 0.2 (inactive) in [2]; -1.95 (inactive) in test [3]; 1.98 (inactive) in [4]; 3.16 (inactive) in test [6]; -0.547 (inactive) in [14].
With `COC(=O)C[C@H]1O[C@]2(C(=O)N(Cc3ccccc3)c3ccc(I)cc32)[C@@H](C)[C@@H]1[Si](C)(C)c1ccc(OC)cc1`, the composite z-score is -0.949 in [1]; -0.484 in [5]; -0.0561 in test [7]; -0.598 in [8]; -0.625 in [9]; -0.101 in [10]. The composite z-score in test [11] was -0.237; in test [12] it was 0.19; in test [13] it was 0.533; in [15] it was 0.0095; in [16], -1.19; in test [17], -0.398. The composite z-score in [18] is -0.192; in test [19] it was -0.524; in test [20], 0.413. Moreover, the z-score in test [2] was 0.595 (inactive); in test [3] it was 0.676 (inactive); in test [4], 1.58 (inactive); in [6], -0.556 (inactive); in test [14], -0.853 (inactive).
